# Screens from PubChem BioAssay.
# Only some compounds are listed: those with a hit (about 4.1% of all), similar ones and a draw of the others.
# MBD2 inh: inhibitors of MBD2 binding to methylated DNA, primary screen, biochemical, TR-FRET, DNA-binding domain, human | Methyl-CpG-binding domain protein 2 (Homo sapiens), Q9UBB5 | inhibition, % at 4.4 µM | AID 686964, 2013 | 370,000 compounds, 0.31% hits | MBD2 binding to methylated oligonucleotide; in the data active means inhibition above about 13%
# LEDGF integ inh: blockers of LEDGF/p75-dependent integrase strand transfer – biochemical, TR-FRET, high throughput, primary screen; HIV-1 integrase (with human LEDGF/p75); TR-FRET IN-LEDGF/p75 DNA integration, Eu/Cy5; inhibition, % at 3.7 µM; 370,000 compounds, 0.64% hits; AID 743269, 2014;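 active means inhibition above the screen-wide mean plus 3 SD, cut at about 13% in these data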;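 further: signal is the Cy5 over europium emission ratio at 671 and 618 nm; 0% = plate median of compound wells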
# ABHD5 PLIN5 PPI: ABHD5-PLIN5 interaction inhibitors, primary screen, cell lysate, split luciferase complementation, luminescence; Perilipin-5 (Homo sapiens) + 1-acylglycerol-3-phosphate O-acyltransferase ABHD5 (Homo …; Split G. princeps luciferase complementation, 4 h; inhibition, % at 4 µM; 360,000 compounds, 0.78% hits; AID 602281, 2012;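 active means inhibition above the mean inhibition across every tested compound plus 3 SD, cut at about 22% in these data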;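 further: 0% = DMSO only wells and the 100% control is not disclosed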
# rCAG binder: binders of r(CAG) RNA repeats, primary screen, biochemical, fluorescence. inhibition, % at 3 µM. r(CAG) RNA repeat, TO-PRO-1 dye displacement fluorescence. 370,000 compounds, 1.3% hits;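 active means inhibition above the plate cutoff, the mean of all test compounds on that plate plus 3 SD, cut at about 35% in these data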;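 further: 0% = DMSO alone and 100% = 100 µM mitoxantrone as full dye displacement; higher means more dye released from RNA so lower well fluorescence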
# PRMT1 inh: PRMT1 methyltransferase inhibitors, primary screen, biochemical, fluorescence polarization. Protein arginine N-methyltransferase 1 (Homo sapiens), Q99873. recombinant PRMT1, activity-based probe fluorescence polarization. inhibition, % at 2.79 µM. 370,000 compounds, 1.3% hits. AID 652257, 2013;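 active means inhibition above about 21% made by adding two undisclosed values, limit read from the data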
# Target sequence (Q99873 whole entry, looked up): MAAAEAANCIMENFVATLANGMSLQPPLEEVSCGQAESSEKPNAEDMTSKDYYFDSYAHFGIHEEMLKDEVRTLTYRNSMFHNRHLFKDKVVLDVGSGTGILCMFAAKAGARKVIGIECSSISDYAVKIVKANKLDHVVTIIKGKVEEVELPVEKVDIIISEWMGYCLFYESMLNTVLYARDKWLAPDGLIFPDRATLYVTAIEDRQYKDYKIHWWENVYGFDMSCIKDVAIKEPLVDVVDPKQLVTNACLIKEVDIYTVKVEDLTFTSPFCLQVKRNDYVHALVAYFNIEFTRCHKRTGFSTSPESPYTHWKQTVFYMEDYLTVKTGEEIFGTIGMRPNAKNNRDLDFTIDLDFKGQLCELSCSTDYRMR
# UHRF1 binding: UHRF1 methylated DNA binding inhibitors, primary screen, counter-screen for MBD2 inhibitor project, biochemical, TR-FRET, human UHRF1, single concentration; AID 687016, 2013; inhibition, % at 4.4 µM; E3 ubiquitin-protein ligase UHRF1 (Homo sapiens), Q96T88; 370,000 compounds, 0.75% hits; UHRF1 binding to methylated oligo; in the data active means inhibition above about 21%;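 further: UHRF1 SRA domain binding a hemimethylated CpG hairpin DNA probe; 0% = median of test compound wells and 100% = reference inhibitor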
# rCAG bind conf: small molecules binding CAG repeat RNA – biochemical, fluorescence, confirmation; shares compounds with rCAG binder; r(CAG) RNA repeat, TO-PRO-1 dye displacement fluorescence; inhibition, % at 3 µM; 4,300 compounds, 70% hits; AID 652065, 2013;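 active means inhibition above a per-plate cutoff, the mean inhibition of sample wells plus 3 SD, cut at about 35% in these data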;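 further: loss of TO-PRO-1 fluorescence as compound displaces dye from 1x1 AA loop RNA; 0% = DMSO only wells and 100% = 100 µM mitoxantrone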
# DNA CAG counter: displacement of TO-PRO-1 from CAG DNA duplex, counter-screen for rCAG RNA repeat binder project, biochemical, fluorescence, TO-PRO-1 dye, d(CAG) DNA oligo; shares compounds with rCAG binder; d(CAG) DNA oligo TO-PRO-1 dye displacement; inhibition, % at 3 µM; 4,300 compounds, 94% hits;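 active means inhibition above its plate's cutoff, the mean test-well inhibition plus 3 SD, cut at about 4.8% in these data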;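 further: 0% = DNA dye mix with DMSO and 100% = 100 µM mitoxantrone; hits displace the dye from DNA and so lower well fluorescence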
# PRMT1 confirm: PRMT1 methyltransferase inhibitors, confirmation, biochemical, fluorescence polarization, triplicate; 3,300 compounds, 42% hits; recombinant His-PRMT1, activity-based probe fluorescence polarization; AID 687036, 2013; shares compounds with PRMT1 inh; inhibition, % at 2.79 µM;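 active means mean inhibition across replicates above the hit cutoff derived for the earlier primary screen, cut at about 22% in these data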
# * marks the source's active call; other numbers are inactive results; x = no result shown.
SMILES,MBD2 inh,LEDGF integ inh,ABHD5 PLIN5 PPI,rCAG binder,PRMT1 inh,UHRF1 binding,rCAG bind conf,DNA CAG counter,PRMT1 confirm
Cc1cccc(NC(=S)NC(=O)/C=C/c2ccco2)c1,6.7,11.9,5.5,36.6*,35.5*,1.4,29.4,14.4*,11.4
Cc1cccc(-n2c(O)c(/C=N/NC(=O)c3ccccc3Cl)c3ccccc3c2=O)n1,1.4,6.3,11.6,14.0,-1.0,-2.6,x,x,x
S=c1[nH]nc(-c2cc(-c3ccccc3)n[nH]2)n1/N=C/c1cccs1,8.4,3.6,-10.5,35.5*,27.7*,0.5,39.2*,10.3*,30.9*
Cc1ccc(-c2cc(-c3nnc(SCC(=O)N4c5ccccc5Sc5ccccc54)n3N)[nH]n2)cc1,0.3,-3.8,x,11.4,4.9,2.1,x,x,x
CCOC(=O)Cc1csc(NC(=O)CSc2nnc(C(C)C)n2CC)n1,-0.2,-1.8,-1.1,-6.0,0.1,-0.3,x,x,x
N#Cc1c(Cl)nsc1NN,8.1,-1.0,-28.7,92.2*,39.6*,10.7,22.1,4.8*,6.7
O=C(O)CC(C(=O)O)N1C(=O)/C(=C/c2ccc(-c3nc4ccccc4s3)o2)SC1=S (configuration not stated),34.4*,53.2*,-15.3,62.3*,55.1*,79.1*,53.5*,19.4*,-14.6
COc1ccc2c(c1)CC(N1CCN(C)CC1)c1cc(OC)ccc1S2 (configuration not stated),3.9,-4.5,16.5,-3.9,3.5,2.8,x,x,x
COc1cccc(NC(=O)Nc2nc3ncccn3c2-c2ccc(C)cc2)c1,4.0,-0.6,x,2.2,1.0,-2.0,x,x,x
O=C(O)c1cccc(-n2c(O)c(C=C3N=c4ccccc4=N3)sc2=S)c1,-10.8,-1.2,-12.6,80.8*,31.0*,-10.3,63.5*,22.5*,5.2
S=c1[nH]nc(-c2cc(-c3ccccc3)n[nH]2)n1N=Cc1c[nH]c2ccccc12,-0.9,-2.6,x,78.4*,32.1*,0.9,65.7*,22.8*,24.1*
COC(=O)[C@]12C[C@H](CC(=O)NCc3ccc(OC)c(OC)c3)C(=O)N(CCC3=CCCCC3)C1=C[C@H](C(C)(C)C)O[C@@H]2C,-3.0,-3.5,x,3.4,-2.1,-1.5,x,x,x
COc1ccc(Cl)cc1NC(=O)CSc1sc2c(O)cc(=O)[nH]c2c1C#N,2.0,7.0,-7.3,55.5*,28.7*,2.3,31.4,15.8*,3.4
Cc1ccc(NC(=S)NNc2ccc([N+](=O)[O-])cc2S(=O)(=O)Nc2ccccc2C(=O)O)cc1C,2.2,0.5,-13.8,91.1*,26.8*,-0.3,93.5*,70.3*,39.5*
O=C(O)c1ccc(-n2c(O)c(C=C3N=c4ccccc4=N3)sc2=S)cc1,2.6,-5.9,1.1,80.3*,29.5*,-7.8,62.3*,23.8*,21.0
COc1ccccc1C(=O)Nc1ccc(S(=O)(=O)Nc2onc(C)c2C)cc1,-4.7,8.0,2.2,13.2,-4.0,0.2,x,x,x
CC1=CC(C)(C)NC(=S)N1c1cccc2cc(S(=O)(=O)O)ccc12,-4.2,7.6,-43.3,43.4*,38.6*,2.6,87.1*,57.6*,44.8*
CC1=C(C(=O)OCc2ccccc2)C(c2ccccc2Cl)NC(=O)N1CCCC(=O)O (configuration not stated),-3.2,-2.0,8.8,14.7,0.1,0.9,x,x,x
CC1=C(C(=O)O)N2C(=O)C(NC(=O)c3nn(C)cc3Cl)C2SC1 (configuration not stated),1.9,0.9,-10.2,-1.5,5.5,-1.4,x,x,x
O=C1OC2(CCCCC2)OC(=O)C1=CNc1ccc2c(c1)OCO2,-1.2,-5.0,-8.7,-3.2,-1.0,-3.2,x,x,x
Cc1ccc(F)cc1C(=O)N1CCCC(c2nc(-c3cccs3)no2)C1 (configuration not stated),-2.9,-3.9,x,0.3,-3.5,2.3,x,x,x
NC(=S)NN=C1c2cc(S(=O)(=O)N3CCOCC3)ccc2-c2ccc(S(=O)(=O)N3CCOCC3)cc21,-3.6,-3.7,1.1,35.1*,29.9*,-17.2,46.2*,19.7*,7.0
CN1C(=O)c2cc(NC(=O)C3CCOCC3)ccc2OC[C@@H]2O[C@@H](CC(=O)NCc3ccccc3F)CC[C@@H]21,-1.6,1.7,x,0.3,-3.1,2.1,x,x,x
COc1ccccc1/C=C/C=N/n1c(-c2cc(-c3ccccc3)n[nH]2)n[nH]c1=S,-1.0,-9.1,-12.0,44.3*,26.1*,0.8,63.4*,24.7*,22.6*
O=C(CSc1ccc(-c2ccco2)nn1)c1cccc([N+](=O)[O-])c1,-3.0,6.4,1.8,35.5*,31.4*,3.5,16.8,11.3*,4.2
SMILES,MBD2 inh,LEDGF integ inh,ABHD5 PLIN5 PPI,rCAG binder,PRMT1 inh,UHRF1 binding,rCAG bind conf,DNA CAG counter,PRMT1 confirm
CCCCc1ccc(CC(=O)Nc2cc(S(=O)(=O)N3CCOCC3)ccc2O)cc1,-2.3,-1.5,-15.4,47.7*,31.7*,1.9,51.3*,16.1*,13.4
CCCCc1c(O)nc(SCC(=O)Nc2cccc3ccccc23)n(-c2ccccc2OC)c1=O,8.4,-1.4,-2.9,35.1*,42.0*,4.5,27.3,7.8*,23.4*
O=C(NCc1ccccn1)C1Nc2ccc(OC(F)(F)F)cc2C2C=CCC12 (configuration not stated),2.0,0.9,1.5,37.1*,33.5*,-7.5,2.3,1.8,4.1
C[C@H]1[C@@H](NC(=O)C#Cc2ccccc2)CC[C@@]23CCCN2C(=O)CCC[C@@H]13,-3.8,-3.2,x,x,0.8,-0.2,x,x,x
C[C@@H]1ON(C)[C@H]2C[C@H]3c4[nH]c5c(-c6ccc(C(F)(F)F)cc6)cccc5c4CCN3C(=O)[C@@H]12,-4.0,5.8,x,7.1,-2.8,1.0,x,x,x
C=CCn1c(SCC(=O)O)nnc1-c1ccco1,-5.9,-0.6,x,0.2,-1.9,-1.0,x,x,x
CC(C)CC(NC(=O)OCc1ccccc1)C(=O)NCC(=O)NCC(=O)OCc1ccccc1 (configuration not stated),-7.7,-2.0,x,-1.8,-0.7,-1.1,x,x,x
